# Experimental data: PubChem BioAssay AID2501 (Southern Research Specialized Biocontainment Screening …, 2010)
# Among all 2,200 compounds or so, about 1,200 (55%) were called active. So high a share suggests a set chosen from earlier hits. The list shows a part of the results. A number with no mark means an inactive call. Cut-off not given; nearly all actives show IC50 up to about 92 µM.
# Test: counter assay for TAg ATPase ADP read-out – biochemical, ADP-Hunter, fluorescence, counter-screen (AID 2501);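 further: purified T antigen ATPase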;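 on inhibition: 0% = enzyme with vehicle and 100% = reference inhibitor wells; higher means more inhibition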
# Details: series mostly up to 100 µM; inhibition: at the top concentration
SMILES,inhibition,IC50
Nc1cccc2nsnc12,–,11 µM (active)
CCOC(=O)CNc1c(-c2ccc(O)cc2)nc2ccc(Cl)cn12,–,2.95 µM (active)
Cc1cc(C(F)(F)F)nc2c(Cl)c(C(C)(C)C)nn12,-28.7%,–
COc1cc(/C=C2\SC(=S)N(NS(=O)(=O)c3ccccc3)C2=O)ccc1O,–,12.1 µM (active)
O=C1CCCN1CCCNC(=S)Nc1ccc(Nc2ccccc2)cc1,–,6.41 µM (active)
O=C(c1ccc(CNS(=O)(=O)c2ccccc2)cc1)N1CCN(Cc2ccccc2)CC1,19.2%,–
CCOC(=O)N1[C@@H]2C=C(C)[C@@H]2[C@@H]2[C@@H](C)C(=O)N21,12%,–
COc1cc(-c2nc3cnccn3c2Nc2ccccc2)ccc1O,–,2.57 µM (active)
CCOC(=O)c1cc(-c2ccc(N)cc2)sc1N,–,5.53 µM (active)
CCOC(=O)c1sc(N)nc1C(C)C,22.1%,–
O=C(COc1ncnc2sccc12)N1CCN(c2ccccc2)CC1,1.41%,–
COc1ccccc1N1CSC2=C(C#N)C(c3ccc(SC)cc3)CC(=O)N2C1 (stereo not given),–,27.8 µM (active)
CN1CCN(CC(=O)Nc2c(C#N)cnn2-c2ccccc2)CC1,-5.67%,–
CCOC(=O)c1[nH]nc(-c2cc(CC)c(O)cc2O)c1-c1cscn1,–,7.84 µM (active)
COc1cc(-c2nnc(SCc3cc(=O)oc4cc(O)c(O)cc34)o2)cc(OC)c1OC,–,11.6 µM (active)
O=C(CCC1CCCCC1)Nc1ccccc1C(=O)N1CCOCC1,-12.4%,–
COC(=O)Cc1cc(=O)n(-c2nc3ccccc3s2)[nH]1,24.2%,–
Cc1ccc(NC(=O)NCCN2CCCCC2)cc1Cl,14.2%,–
CCC(=O)N1CCc2cc(S(=O)(=O)N(C)c3ccc(OC)cc3OC)ccc21,22.4%,–
Cc1nc2ccc(NC(=O)c3cc([N+](=O)[O-])cc([N+](=O)[O-])c3Cl)cc2s1,-16.9%,–
COc1cc(/C=N/NC(=O)c2ccoc2C)cc(OC)c1O,–,18.5 µM (active)
CC(=O)Oc1cc2oc(=O)cc(C)c2cc1OC(C)=O,–,10.8 µM (active)

SMILES,inhibition,IC50
CC(C)(C)c1nnc(NC(=O)CN2C(=O)C3C4C=CC(C4)C3C2=O)s1 (stereo not given),-37.5%,–
COc1ccc(-c2cc(=O)oc3c(O)c(O)ccc23)cc1,–,8.96 µM (active)
CCOc1cc(/C=C2/N=C(C)C(C(=O)OC)=C2O)ccc1O,–,3.91 µM (active)
Cn1c2ccccc2c2nnc(SCC(=O)Nc3cccc(C(=O)O)c3)nc21,-13.3%,–
CCOC(=O)/C=C/C(=O)OCC(=O)NCc1ccccc1,-8.77%,–
N#Cc1c(-c2ccco2)c2c([nH]c1=S)CCCC2,–,95.5 µM (active)
O=C1NC(=NCc2ccccc2)S/C1=C/c1ccc(O)cc1,–,8.9 µM (active)
COc1cccc(NC(=S)Nc2ccc(O)cc2)c1,–,1.13 µM (active)
CCCCn1nnnc1SCC(=O)Nc1ccc(N(C)C)cc1,–,3.37 µM (active)
COc1cc(/C=C2\C(=N)N3N=C(S(C)(=O)=O)SC3=NC2=O)ccc1OS(=O)(=O)c1ccc(C)cc1,–,28.6 µM (active)
CCOc1cc(N2CCOCC2)c(OCC)cc1NS(=O)(=O)c1ccc(Cl)s1,–,6.56 µM (active)
S=c1[nH]nc(NCCCN2CCOCC2)s1,–,52.3 µM (active)
CN(C)c1ccc(N/C=C/C(=O)C(F)(F)F)cc1,–,8.86 µM (active)
Cc1ccc(OCCC(=O)N2CCN(c3ccc(O)cc3)CC2)cc1,–,4.43 µM (active)
O=C(O)Cc1nn(Cc2ccc(Cl)cc2)c(=O)c2ccccc12,-11%,–
CC(=O)CC1OC(=O)C(Br)=C1NCc1ccccc1 (stereo not given),6.4%,–
Nc1c(/C=C2/C=CC(=O)C(O)=C2)c(=O)nc2sc(CC(=O)N3CCCCC3)nn12,–,10.5 µM (active)
COC(C(=O)N/N=C(\C)CC(=O)Nc1ccc(N(C)C)cc1)c1ccccc1 (stereo not given),–,6.98 µM (active)
O=C(NCc1ccccc1)c1onc(CSc2ccc(F)cc2)c1C(=O)NCCCN1CCOCC1,20.7%,–
O=[N+]([O-])c1ccc(S(=O)(=O)N2CCSC2c2ccco2)cc1 (stereo not given),-53.9%,–
O=C1NC(=S)S/C1=C\c1ccc(SCc2ccccc2)o1,28.9%,–
Cc1cc(C)nc(SCc2cc(=O)c(OC(=O)c3ccc(S(=O)(=O)N4CCCC4)cc3)co2)n1,7.74%,–

SMILES,inhibition,IC50
Oc1ccc(-c2csc(Nc3ncccn3)n2)cc1O,–,10.2 µM (active)
COc1ccc2nc3ccccc3nc2c1N,–,19.9 µM (active)
COc1cc(/C=C2\CCc3c2nc2ccccc2c3C(=O)O)cc(OC)c1OC,13%,–
O=C(N/N=C/c1c[nH]c2ccccc12)c1ccc(O)c(O)c1,–,7.17 µM (active)
O=C(CS(=O)(=O)c1ccccc1)c1cc2cc(F)ccc2oc1=O,10.5% [at 50 µM],–
C=CCc1ccc(OCCN2CCc3ccccc3C2)c(OC)c1,-23.3%,–
Cc1nnc(NC(=O)c2cc(-c3ccco3)nc3ccccc23)s1,-14.3%,–
O=C(Nc1ccc(O)cc1)c1ccc2c(c1)C(=O)N(Cc1ccco1)C2=O,–,8.35 µM (active)
N=c1c[n+](N2CCOCC2)[n-]o1,4.79%,–
O=[N+]([O-])c1ccc2c(c1N1CCCCC1)=NC1(CCCCC1)[N+]=2[O-],-22%,–
N#Cc1c(N2CCCCC2)nc(N)c2c(N)nc(SCC(=O)O)cc12,-21.9%,–
CCOc1cc(NS(=O)(=O)c2ccc(NC(C)=O)cc2)c(OCC)cc1NC(=O)c1cccs1,–,7.08 µM (active)
C/C(CCc1ccccc1)=N\NC(=S)NCCc1ccccc1,16.8%,–
COc1cc(/C=C2\SC(N)=NC2=O)ccc1O,–,4.85 µM (active)
CCCCCC(=O)NNC1CC(=O)N(c2cccc(OCC)c2)C1=O (stereo not given),-16.1%,–
CCOC(=O)NNc1ccc2nonc2c1[N+](=O)[O-],10.1%,–
O=C(NC(=S)Nc1ccc(O)cc1)c1ccccc1Cl,–,2.31 µM (active)
CC(=O)Nc1ccc(S(=O)(=O)N2CCN(Cc3ccccc3[N+](=O)[O-])CC2)cc1,-7.97%,–
COc1ccc(NC(=O)c2c(Cl)cnn2C)c(C)c1,-1.21%,–
CC(=O)c1ccc2c3c(cccc13)C(=O)N(c1c(C)nn(C)c1C)C2=O,-5.47%,–
COc1cc(/C=N\NC(=O)c2ccc(Cn3nc([N+](=O)[O-])c(Cl)c3C)o2)ccc1O,–,6.71 µM (active)
Cc1cccc(C)c1NC(=S)Nc1ccccc1C(=O)NCc1ccco1,8.4%,–

SMILES,inhibition,IC50
O=C(N/N=C/c1ccc(O)cc1)c1csc2ccccc12,–,4.27 µM (active)
CCC1CCCCN1S(=O)(=O)c1ccc(NC(=O)c2nc(S(C)(=O)=O)ncc2Cl)cc1 (stereo not given),14.9%,–
O=C(Cc1coc(-c2ccc(F)cc2)n1)NCc1ccccc1,6.02%,–
Cc1[nH]c2ccccc2c1-c1csc(NC(=O)CSCC(=O)O)n1,–,14.6 µM (active)
Cc1c(NC(=O)c2cnn3c2NC(c2ccccc2)CC3C(F)(F)F)c(=O)n(-c2ccccc2)n1C (stereo not given),-5.94%,–
O=C1NN(c2ccccc2)C(=O)/C1=C/c1ccc(-c2ccc(Cl)c(C(=O)O)c2)o1,–,13.7 µM (active)
O=C(NCCO)c1ccc2nc(-c3ccco3)c(-c3ccco3)nc2c1,-13.4%,–
N=C1/C(=C\c2ccc(SCc3ccco3)o2)C(=O)N=C2SC=NN12,-16%,–
COC(=O)CSc1nnc(CNc2ccc(OC)cc2)n1C,–,19.3 µM (active)
COc1ccc(-n2c(SCC(=O)Nc3ccc(Cl)cc3)nc(O)c(Cc3ccccc3)c2=O)cc1,-18.5%,–
COc1ccc(N2CCC(CNC(=S)Nc3c(C)cccc3C)C2)cc1 (stereo not given),–,7.45 µM (active)
COc1ccc(-c2c(C)n([O-])c3c([n+]2=O)CCCCC3)cc1OC,-3.4%,–
O=C(CCOc1ccccc1)N1CCN(c2ccc(O)cc2)CC1,–,3.56 µM (active)
O=[N+]([O-])c1cccc(NC(=S)NCc2ccncc2)c1,-17.7%,–
Cc1cccc(NC(=O)c2cc(Cl)nc3ccccc23)c1,-15.5%,–
O=c1[nH]c(=S)[nH]c2c1C(c1ccc(Br)cc1)c1c([nH]c(=S)[nH]c1=O)O2,18.7%,–
COCCCNC(=S)N/N=C/c1ccc(O)cc1O,–,6.62 µM (active)
CN(C)c1ccc(NC(N)=S)cc1,–,3.1 µM (active)
COc1ccc(N=Cc2nc(-c3ccccc3)oc2OC(C)=O)cc1,4.59%,–
COc1cc(/C=N\Nc2nc(-c3cccs3)c(NC(C)=O)s2)ccc1O,–,4.67 µM (active)
CCOc1cc(/C=C2\C(=O)ON=C2c2ccccc2)cc(Br)c1O,7.3% [at 50 µM],–
Cn1c(=O)c2c([nH]c(=S)n2Cc2ccc(Cl)cc2)n(C)c1=O,–,16 µM (active)

SMILES,inhibition,IC50
O=C(O)CN1C(=O)/C(=C\C(Br)=C\c2ccccc2)SC1=S,25.4%,–
CCCCNC(=O)c1onc(CCl)c1C(=O)OC,8.49%,–
Cc1csc(N/N=C/c2ccc(O)c([N+](=O)[O-])c2)n1,–,13.2 µM (active)
CC(=O)NCCC1CCCCN1Cc1nc(Cc2cccc(C(F)(F)F)c2)no1 (stereo not given),18.1% [at 50 µM],–
O=C1NN(c2cccc(Br)c2)C(=O)/C1=C\c1ccc(O)cc1,–,11.6 µM (active)
O=C(CCSc1ccccc1)Nc1ncccn1,19.5%,–
OC(COc1ccc2cc(Br)ccc2c1)CN1CCCC1 (stereo not given),-8.01%,–
COc1ccc(-c2nnc(SCC(=O)c3ccc[nH]3)n2-c2ccccc2)cc1,-19.4%,–
CC(=O)Nc1nnc(SCc2cccc(F)c2)s1,-9.37%,–
CCN(CC)c1ccc(NC(=O)COC(=O)c2cccs2)cc1,–,7.51 µM (active)
O=C(Nc1ccc(CN2CCOCC2)cc1)c1ccc(N2CCCC2)c([N+](=O)[O-])c1,-12.7%,–
CCC[n+]1c2ccccc2cc2ccccc21,-11.8%,–
S=c1[nH]nc(-c2cc(-c3ccco3)[nH]n2)n1-c1ccccc1Cl,–,6.42 µM (active)
Cc1ccc(C)n1/N=C1/NC(=O)CS1,-36%,–
CCN(CC)C(=S)SSC(=S)N(CC)CC,-2.02%,–
CC1CCCN(c2ccc(N)cc2C(N)=O)C1 (stereo not given),–,3.15 µM (active)
N#C/C(C(=O)Nc1ccc(Cl)cc1)=C(/S)Nc1ccccc1,–,21.8 µM (active)
O=c1c2cc(N3CCOCC3)ccc2[nH]c(=S)n1Cc1ccco1,26.4%,–
Cc1c(Cl)cccc1NC(=S)N(CCN(C)C)C(C)c1ccco1 (stereo not given),8.35%,–
COc1c2ccoc2nc2c(OC)c(O)ccc12,–,11.5 µM (active)
CC(C)CC(NC(=O)CC12CC3CC(CC(C3)C1)C2)C(=O)NC1=NCCS1 (stereo not given),-26.1%,–
C=CCN(c1ccc(C(=O)Nc2cccc([N+](=O)[O-])c2)cc1)S(C)(=O)=O,-6.02%,–
